Drawing on PMC7862700, “An all-to-all approach to the identification of sequence-specific readers for epigenetic DNA modifications on cytosine”, this text covers binding signal for 2 sequences.

Assay in all cases: DAPPL (digital affinity profiling via proximity ligation, sequencing); 10 mM Tris-HCl pH 7.5, 50 mM NaCl, 1 mM DTT, 4% glycerol, room temperature, 30 min; GST-TFs on glutathione beads, 16-mer random dsDNA library, 0.1% formaldehyde crosslink after washing; high values mean tight binding
Holding throughout (settings): protein: recombinant; tags: N-terminal GST; dsDNA, one strand shown

In one assay the target is T1, ELK1 (Homo sapiens, UniProt P19419 1-428).
T1 sequence: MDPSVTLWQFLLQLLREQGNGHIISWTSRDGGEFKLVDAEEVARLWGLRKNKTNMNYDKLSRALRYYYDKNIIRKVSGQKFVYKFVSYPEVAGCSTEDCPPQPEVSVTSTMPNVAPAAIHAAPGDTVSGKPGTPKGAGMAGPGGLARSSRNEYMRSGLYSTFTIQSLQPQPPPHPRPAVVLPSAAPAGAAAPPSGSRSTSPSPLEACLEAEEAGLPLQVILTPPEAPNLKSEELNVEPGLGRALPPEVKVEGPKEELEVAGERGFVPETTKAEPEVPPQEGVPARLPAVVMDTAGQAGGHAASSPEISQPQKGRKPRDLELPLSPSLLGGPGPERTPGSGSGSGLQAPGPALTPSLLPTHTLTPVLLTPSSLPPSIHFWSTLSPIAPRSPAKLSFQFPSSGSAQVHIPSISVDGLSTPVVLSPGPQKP
In a few lines:
(§1)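 Binding signal is each hexamer's read frequency for a factor divided by its frequency in the tag-only sample. The factors were GST-fused human transcription factors from yeast, captured on glutathione beads, DNA-barcoded and pooled with that sample. Pools were incubated with 200 nmole of a random double-stranded 16-mer DNA library in Tris/NaCl/DTT/glycerol buffer at room temperature for 30 min, then washed, crosslinked with 0.1% formaldehyde, proximity-ligated with BsaI/T4 ligase (1 h, 37 °C), PCR-amplified and sequenced on an Illumina NextSeq500.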

The target in another assay is T2, GABPA (Homo sapiens, UniProt Q06546 1-454).
T2 sequence: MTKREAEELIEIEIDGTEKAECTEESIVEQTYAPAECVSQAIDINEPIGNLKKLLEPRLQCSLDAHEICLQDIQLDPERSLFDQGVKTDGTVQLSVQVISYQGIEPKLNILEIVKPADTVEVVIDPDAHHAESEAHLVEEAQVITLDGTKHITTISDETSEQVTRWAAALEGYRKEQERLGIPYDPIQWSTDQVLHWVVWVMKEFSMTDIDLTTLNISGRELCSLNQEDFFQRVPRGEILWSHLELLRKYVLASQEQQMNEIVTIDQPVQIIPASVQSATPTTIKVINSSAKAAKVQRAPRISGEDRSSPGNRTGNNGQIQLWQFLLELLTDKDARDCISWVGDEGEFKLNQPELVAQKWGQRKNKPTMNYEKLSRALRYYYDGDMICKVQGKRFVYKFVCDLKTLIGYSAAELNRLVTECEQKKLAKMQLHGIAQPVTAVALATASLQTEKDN
In a few lines: as §1

The next assay addresses T3, ERG (Homo sapiens, UniProt P11308 1-479).
T3 sequence: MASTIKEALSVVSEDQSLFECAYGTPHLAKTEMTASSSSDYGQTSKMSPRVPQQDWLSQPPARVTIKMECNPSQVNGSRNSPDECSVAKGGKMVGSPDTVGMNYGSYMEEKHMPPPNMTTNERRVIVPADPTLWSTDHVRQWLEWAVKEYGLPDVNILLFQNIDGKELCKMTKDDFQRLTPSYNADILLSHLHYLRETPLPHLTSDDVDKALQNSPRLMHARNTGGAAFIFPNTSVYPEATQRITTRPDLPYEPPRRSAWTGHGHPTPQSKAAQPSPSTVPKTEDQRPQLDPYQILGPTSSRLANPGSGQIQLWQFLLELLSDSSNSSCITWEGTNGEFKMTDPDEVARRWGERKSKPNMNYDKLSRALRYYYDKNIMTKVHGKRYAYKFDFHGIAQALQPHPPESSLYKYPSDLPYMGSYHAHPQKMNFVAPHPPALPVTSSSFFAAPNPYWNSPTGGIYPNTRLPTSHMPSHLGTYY
In a few lines: as §1

In another assay the target is ELF1 (Homo sapiens, UniProt P32519 1-619). The essentials: as §1
ELF1, sequence (P32519 whole entry): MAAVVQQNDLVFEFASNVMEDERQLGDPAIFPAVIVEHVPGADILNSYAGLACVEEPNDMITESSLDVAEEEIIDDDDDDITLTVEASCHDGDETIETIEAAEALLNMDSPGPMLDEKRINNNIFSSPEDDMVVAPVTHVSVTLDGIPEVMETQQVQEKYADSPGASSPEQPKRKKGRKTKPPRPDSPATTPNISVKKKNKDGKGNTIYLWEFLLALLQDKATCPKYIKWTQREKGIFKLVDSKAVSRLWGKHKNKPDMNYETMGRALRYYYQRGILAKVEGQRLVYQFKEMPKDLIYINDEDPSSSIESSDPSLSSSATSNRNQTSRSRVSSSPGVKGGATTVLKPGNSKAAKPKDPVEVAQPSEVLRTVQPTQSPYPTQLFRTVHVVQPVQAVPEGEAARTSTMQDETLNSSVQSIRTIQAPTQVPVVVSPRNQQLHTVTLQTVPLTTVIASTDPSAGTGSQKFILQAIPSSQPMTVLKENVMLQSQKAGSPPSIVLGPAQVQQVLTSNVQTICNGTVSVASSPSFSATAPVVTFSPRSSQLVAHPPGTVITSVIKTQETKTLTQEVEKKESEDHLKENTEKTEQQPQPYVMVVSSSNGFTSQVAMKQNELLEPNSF
Another assay deals with SPI1 (Homo sapiens, UniProt P17947 1-270). The essentials:
as §1

In the next assay the target is SPIB (Homo sapiens, UniProt Q01892 1-262). In a few lines: as §1
SPIB, sequence (Q01892 whole entry): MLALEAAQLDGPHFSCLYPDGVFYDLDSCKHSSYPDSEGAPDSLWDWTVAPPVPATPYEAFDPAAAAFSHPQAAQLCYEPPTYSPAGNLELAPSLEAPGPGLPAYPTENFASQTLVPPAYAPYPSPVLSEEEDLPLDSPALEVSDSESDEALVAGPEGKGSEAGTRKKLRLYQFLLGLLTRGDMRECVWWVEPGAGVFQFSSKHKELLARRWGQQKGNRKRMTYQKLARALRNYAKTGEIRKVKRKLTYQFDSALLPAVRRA
The next assay concerns the target T4, FEV (Homo sapiens, UniProt Q99581 1-238).
T4 sequence: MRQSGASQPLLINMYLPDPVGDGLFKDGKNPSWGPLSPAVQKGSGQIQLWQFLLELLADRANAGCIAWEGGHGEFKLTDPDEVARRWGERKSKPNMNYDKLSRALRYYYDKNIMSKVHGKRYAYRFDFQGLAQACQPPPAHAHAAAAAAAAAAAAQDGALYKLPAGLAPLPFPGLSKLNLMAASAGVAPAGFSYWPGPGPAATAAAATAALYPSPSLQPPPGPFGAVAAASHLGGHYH
The essentials:
as §1

The target of the next assay is ETV5 (Homo sapiens, UniProt P41161 1-510). In a few lines:
as §1

The next assay deals with ELF4 (Homo sapiens, UniProt Q99607 1-663). In a few lines:
as §1

The target in the next assay is T5, ELK4 (Homo sapiens, UniProt P28324-2 1-405).
T5 sequence: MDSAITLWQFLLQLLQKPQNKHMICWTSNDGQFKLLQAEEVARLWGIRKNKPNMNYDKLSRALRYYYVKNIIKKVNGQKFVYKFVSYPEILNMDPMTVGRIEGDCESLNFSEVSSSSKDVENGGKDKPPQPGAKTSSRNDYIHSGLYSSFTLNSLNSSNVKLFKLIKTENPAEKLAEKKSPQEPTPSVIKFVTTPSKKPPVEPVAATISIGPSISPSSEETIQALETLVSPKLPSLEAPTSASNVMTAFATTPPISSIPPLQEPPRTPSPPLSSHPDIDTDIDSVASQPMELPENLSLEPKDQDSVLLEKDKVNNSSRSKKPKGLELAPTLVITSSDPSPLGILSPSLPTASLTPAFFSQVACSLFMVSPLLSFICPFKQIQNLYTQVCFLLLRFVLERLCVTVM
In a few lines: as §1

For a further assay, the target named is T6, ETV2 (Homo sapiens, UniProt O00321 1-342).
T6 sequence: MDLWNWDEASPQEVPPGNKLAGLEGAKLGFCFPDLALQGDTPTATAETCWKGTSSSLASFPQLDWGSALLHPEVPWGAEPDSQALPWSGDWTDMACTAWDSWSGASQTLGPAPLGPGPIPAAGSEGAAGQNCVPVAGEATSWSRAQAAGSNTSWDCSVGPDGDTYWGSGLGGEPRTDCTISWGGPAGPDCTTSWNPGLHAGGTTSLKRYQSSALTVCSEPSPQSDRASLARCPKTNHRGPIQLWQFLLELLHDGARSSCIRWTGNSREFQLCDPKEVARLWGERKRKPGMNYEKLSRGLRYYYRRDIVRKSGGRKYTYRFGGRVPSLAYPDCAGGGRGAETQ
In a few lines:
as §1

A further assay concerns the target ETV1 (Homo sapiens, UniProt P50549 1-477). In a few lines:
as §1

The target of the next assay is T7, ERF (Homo sapiens, UniProt P50548 1-548).
T7 sequence: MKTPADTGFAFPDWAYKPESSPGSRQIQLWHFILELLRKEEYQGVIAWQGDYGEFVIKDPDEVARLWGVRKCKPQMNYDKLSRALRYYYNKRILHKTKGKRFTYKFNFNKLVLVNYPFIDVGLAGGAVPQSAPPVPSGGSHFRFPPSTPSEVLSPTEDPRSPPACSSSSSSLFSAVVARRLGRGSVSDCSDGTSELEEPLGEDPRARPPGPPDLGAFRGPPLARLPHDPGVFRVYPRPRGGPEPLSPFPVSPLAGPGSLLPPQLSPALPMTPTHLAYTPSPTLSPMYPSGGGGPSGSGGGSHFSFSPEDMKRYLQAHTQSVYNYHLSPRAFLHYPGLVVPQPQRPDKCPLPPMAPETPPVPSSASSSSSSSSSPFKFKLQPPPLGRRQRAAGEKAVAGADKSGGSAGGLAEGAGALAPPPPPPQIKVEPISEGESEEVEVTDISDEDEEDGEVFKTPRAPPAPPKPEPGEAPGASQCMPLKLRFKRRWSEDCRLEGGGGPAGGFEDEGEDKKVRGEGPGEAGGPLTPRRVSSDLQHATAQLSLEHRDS
The essentials:
as §1

A further assay addresses T8, ETV3L (Homo sapiens, UniProt Q6ZN32 1-361).
T8 sequence: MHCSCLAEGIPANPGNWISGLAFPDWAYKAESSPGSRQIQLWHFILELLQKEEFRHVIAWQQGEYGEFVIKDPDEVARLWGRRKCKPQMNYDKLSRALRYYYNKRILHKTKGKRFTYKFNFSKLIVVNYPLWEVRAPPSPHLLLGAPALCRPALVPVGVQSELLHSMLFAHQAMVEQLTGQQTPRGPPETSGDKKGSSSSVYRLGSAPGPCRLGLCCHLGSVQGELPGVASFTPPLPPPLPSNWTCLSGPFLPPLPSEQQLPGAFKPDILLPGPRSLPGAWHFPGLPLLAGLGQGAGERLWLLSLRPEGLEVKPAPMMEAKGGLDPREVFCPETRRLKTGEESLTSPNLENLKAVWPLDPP
In a few lines: as §1

The target of another assay is T9, ETS2 (Homo sapiens, UniProt P15036 1-469).
T9 sequence: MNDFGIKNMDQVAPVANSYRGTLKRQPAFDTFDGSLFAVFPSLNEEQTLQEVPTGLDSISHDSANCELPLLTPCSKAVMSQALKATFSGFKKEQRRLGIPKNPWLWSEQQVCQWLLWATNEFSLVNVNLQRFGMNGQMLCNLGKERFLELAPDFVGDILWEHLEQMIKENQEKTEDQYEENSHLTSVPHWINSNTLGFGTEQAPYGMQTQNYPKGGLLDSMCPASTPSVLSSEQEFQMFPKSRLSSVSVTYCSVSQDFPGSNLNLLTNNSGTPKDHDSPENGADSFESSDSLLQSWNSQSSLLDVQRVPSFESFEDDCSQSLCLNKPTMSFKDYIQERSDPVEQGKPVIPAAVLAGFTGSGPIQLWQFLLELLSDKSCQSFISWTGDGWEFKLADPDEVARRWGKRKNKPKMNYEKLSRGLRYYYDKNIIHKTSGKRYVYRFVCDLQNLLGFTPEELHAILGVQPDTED
In a few lines:
as §1

The target of a further assay is T10, ETV3 (Homo sapiens, UniProt P41162-2 1-143).
T10 sequence: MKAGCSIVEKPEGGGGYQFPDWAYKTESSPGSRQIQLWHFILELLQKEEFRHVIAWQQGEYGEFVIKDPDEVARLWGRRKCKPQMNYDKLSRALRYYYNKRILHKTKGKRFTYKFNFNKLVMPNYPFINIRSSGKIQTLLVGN
In a few lines: as §1

A further assay addresses ETV6 (Homo sapiens, UniProt P41212 1-452). The essentials: as §1
In a further assay the target is T11, ETV7 (Homo sapiens, UniProt Q9Y603 1-341).
T11 sequence: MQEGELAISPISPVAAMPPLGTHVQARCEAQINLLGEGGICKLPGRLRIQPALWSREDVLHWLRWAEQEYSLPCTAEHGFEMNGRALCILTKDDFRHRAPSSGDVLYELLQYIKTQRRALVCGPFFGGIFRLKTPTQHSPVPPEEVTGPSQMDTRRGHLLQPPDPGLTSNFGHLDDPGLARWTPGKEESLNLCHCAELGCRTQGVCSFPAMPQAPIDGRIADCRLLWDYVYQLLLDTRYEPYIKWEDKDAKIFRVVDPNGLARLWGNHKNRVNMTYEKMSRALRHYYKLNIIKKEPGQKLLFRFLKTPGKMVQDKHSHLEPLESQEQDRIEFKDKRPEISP
In a few lines: as §1

ETV5, sequence (P41161 whole entry): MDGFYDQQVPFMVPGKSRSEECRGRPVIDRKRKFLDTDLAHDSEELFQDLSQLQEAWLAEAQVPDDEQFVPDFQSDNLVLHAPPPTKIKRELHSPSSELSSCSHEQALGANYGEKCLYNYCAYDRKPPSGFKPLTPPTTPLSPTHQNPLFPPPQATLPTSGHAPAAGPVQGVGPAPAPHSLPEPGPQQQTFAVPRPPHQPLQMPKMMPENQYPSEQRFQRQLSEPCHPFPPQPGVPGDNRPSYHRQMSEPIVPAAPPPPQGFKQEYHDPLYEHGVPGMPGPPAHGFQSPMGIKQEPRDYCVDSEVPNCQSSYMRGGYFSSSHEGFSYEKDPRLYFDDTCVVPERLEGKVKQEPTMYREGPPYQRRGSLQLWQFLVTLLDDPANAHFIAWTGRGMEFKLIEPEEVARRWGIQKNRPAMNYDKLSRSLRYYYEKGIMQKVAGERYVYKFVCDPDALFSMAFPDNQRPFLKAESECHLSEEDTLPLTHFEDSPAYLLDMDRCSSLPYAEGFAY
ETV1, sequence (P50549 whole entry): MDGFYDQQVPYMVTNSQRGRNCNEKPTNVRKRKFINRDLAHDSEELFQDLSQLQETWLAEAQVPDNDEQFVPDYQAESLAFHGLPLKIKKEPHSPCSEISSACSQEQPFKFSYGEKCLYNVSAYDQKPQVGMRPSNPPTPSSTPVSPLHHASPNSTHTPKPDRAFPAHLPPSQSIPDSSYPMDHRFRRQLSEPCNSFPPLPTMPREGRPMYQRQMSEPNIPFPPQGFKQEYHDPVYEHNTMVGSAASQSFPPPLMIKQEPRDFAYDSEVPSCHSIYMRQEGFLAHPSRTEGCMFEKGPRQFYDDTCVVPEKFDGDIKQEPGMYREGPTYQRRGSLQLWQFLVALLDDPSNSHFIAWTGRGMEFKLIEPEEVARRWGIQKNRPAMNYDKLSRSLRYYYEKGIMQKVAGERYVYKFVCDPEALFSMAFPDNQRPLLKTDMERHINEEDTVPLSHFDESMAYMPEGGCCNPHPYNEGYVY
ETV6, sequence (P41212 whole entry): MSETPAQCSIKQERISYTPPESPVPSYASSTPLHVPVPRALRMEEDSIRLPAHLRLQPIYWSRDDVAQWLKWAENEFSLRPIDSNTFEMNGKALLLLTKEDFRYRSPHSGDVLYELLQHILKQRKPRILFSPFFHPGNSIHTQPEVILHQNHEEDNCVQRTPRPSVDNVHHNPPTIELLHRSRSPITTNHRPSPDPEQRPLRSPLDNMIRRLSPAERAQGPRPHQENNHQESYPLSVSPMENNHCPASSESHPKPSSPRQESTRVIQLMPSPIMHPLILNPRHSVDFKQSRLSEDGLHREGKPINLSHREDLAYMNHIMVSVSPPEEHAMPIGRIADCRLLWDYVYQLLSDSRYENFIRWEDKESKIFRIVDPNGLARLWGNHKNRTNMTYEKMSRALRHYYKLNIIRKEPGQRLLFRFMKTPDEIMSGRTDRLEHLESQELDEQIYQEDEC
ELF4, sequence (Q99607 whole entry): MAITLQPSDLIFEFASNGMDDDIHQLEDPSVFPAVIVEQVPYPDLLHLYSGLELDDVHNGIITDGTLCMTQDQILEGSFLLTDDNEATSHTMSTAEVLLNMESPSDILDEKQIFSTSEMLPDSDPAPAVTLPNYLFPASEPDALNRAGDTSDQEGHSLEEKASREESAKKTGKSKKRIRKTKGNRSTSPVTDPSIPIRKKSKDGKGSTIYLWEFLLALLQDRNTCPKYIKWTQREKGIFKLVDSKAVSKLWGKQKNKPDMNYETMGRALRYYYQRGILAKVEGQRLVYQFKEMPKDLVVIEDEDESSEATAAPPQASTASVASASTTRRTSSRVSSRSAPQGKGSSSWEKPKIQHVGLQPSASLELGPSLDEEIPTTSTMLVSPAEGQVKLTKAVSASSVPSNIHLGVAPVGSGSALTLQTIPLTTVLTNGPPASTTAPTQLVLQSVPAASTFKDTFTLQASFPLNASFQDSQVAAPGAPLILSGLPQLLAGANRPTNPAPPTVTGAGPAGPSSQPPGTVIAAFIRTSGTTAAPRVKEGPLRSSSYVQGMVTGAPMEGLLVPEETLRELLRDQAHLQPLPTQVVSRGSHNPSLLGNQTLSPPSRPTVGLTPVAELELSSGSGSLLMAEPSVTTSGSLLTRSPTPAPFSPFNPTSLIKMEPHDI

Consider GCAATC, for which the binding signal with ELK1 was 1.05 fold enrichment (6-mer frequency, TF over GST control); in the assay with GABPA, 1.04 fold enrichment (6-mer frequency, TF over GST control); with ERG it was 1.03 fold enrichment (6-mer frequency, TF over GST control); with ELF1, 1.09 fold enrichment (6-mer frequency, TF over GST control); with SPI1, 1.02 fold enrichment (6-mer frequency, TF over GST control); with SPIB, 1.05 fold enrichment (6-mer frequency, TF over GST control). The binding signal with FEV is 1.05 fold enrichment (6-mer frequency, TF over GST control); in the assay with ETV5 it was 1.06 fold enrichment (6-mer frequency, TF over GST control); in the assay with ELF4, 1.02 fold enrichment (6-mer frequency, TF over GST control); with ELK4, 1.07 fold enrichment (6-mer frequency, TF over GST control); with ETV2, 1.05 fold enrichment (6-mer frequency, TF over GST control); with ETV1, 1.06 fold enrichment (6-mer frequency, TF over GST control). In addition, the binding signal with ERF was 1.03 fold enrichment (6-mer frequency, TF over GST control); with ETV3L, 1.01 fold enrichment (6-mer frequency, TF over GST control); with ETS2, 1.04 fold enrichment (6-mer frequency, TF over GST control); with ETV3 it was 1.06 fold enrichment (6-mer frequency, TF over GST control); with ETV6, 1.11 fold enrichment (6-mer frequency, TF over GST control).
For the sequence TGGAAG, the binding signal in the assay with ERG was 1.05 fold enrichment (6-mer frequency, TF over GST control); with SPI1 it was 1.08 fold enrichment (6-mer frequency, TF over GST control); with SPIB it was 1.11 fold enrichment (6-mer frequency, TF over GST control); with ETV5, 1.03 fold enrichment (6-mer frequency, TF over GST control); in the assay with ELK4, 1.06 fold enrichment (6-mer frequency, TF over GST control); with ETV1, 1.02 fold enrichment (6-mer frequency, TF over GST control). In addition, the binding signal was 1.01 fold enrichment (6-mer frequency, TF over GST control) with ETS2; 1.13 fold enrichment (6-mer frequency, TF over GST control) in the assay with ETV7; 1.07 fold enrichment (6-mer frequency, TF over GST control) with ETV3; 1.19 fold enrichment (6-mer frequency, TF over GST control) in the assay with ETV6.
